# Experimental data reported in ChEMBL document CHEMBL3988442, “University of Dundee, Small-Polar-MMV Screening Library” (2021).
# Among all 69,000 compounds or so, about 420 (0.61%) showed an effect of 50% or more. The entries come from a sample that favours strong results as a whole.
# Molecular target: T1, Histidine--tRNA ligase (Leishmania infantum) (UniProt A4I591)
# T1 sequence (whole entry): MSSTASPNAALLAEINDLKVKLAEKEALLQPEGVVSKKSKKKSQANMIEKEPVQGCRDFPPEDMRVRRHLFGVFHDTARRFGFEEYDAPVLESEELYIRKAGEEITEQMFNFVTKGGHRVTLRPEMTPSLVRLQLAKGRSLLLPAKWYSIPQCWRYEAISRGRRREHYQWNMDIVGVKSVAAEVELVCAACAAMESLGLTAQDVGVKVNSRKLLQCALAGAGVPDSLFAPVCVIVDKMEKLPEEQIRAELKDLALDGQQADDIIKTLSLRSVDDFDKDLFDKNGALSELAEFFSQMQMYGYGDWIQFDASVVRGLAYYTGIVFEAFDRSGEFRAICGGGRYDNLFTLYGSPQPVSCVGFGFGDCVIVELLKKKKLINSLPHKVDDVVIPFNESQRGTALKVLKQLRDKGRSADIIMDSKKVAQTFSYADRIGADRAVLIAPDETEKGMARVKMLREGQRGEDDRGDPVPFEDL
# Experiment: Leishmania infantum Histidine tRNA synthetase (LdHisRS)
# Format: functional
# Design: scale not given: in the data most compounds retested in dose-response had high values
# Details: 30 µM
row,Compound,Percent Effect [%]
1,COc1ccc(CN2C[C@@H]3OCCN(CCN4CCCC4)[C@@H]3C2)cc1,0.917
2,O=C([C@H]1C[C@@H]2CCN(c3cccc(F)c3)C[C@H]2O1)N1CCCCO1,22.2
3,COC[C@@]12CCO[C@@H]1CCN(C(=O)Cc1cccc(F)c1)C2,19.4
4,O=C1C[C@H]2CC[C@@H](CN1)N2C(=O)CCc1ccccc1,8.39
5,c1ncc2c(n1)CN(Cc1nc(-c3ccoc3)no1)CC2,34.9
6,CC(C)(C)c1cc(NC(=O)CN2CCc3cncnc3C2)on1,19.6
7,c1csc(N2CCN(c3ncnc4sccc34)CC2)n1,27.1
8,CC(=O)c1c(C)nn(CC(=O)Nc2ccc(F)cc2)c1C,15.7
9,CCN1c2ccc(-c3cncn3CCCn3ccnc3C)cc2CC1C (configuration not stated),48.3
10,Cc1nc(-c2ccc(CC(=O)N3CCN(C(=O)C(C)C)CC3)cc2)cs1,63.6
11,OC1CCCN(Cc2c(-c3ccco3)[nH]c3ncccc23)C1 (configuration not stated),66.7
12,Cc1ccccc1NC1CCN(C(=O)CCc2ccco2)CC1,12.5
13,O=C(C1CCCC1)N1C[C@@H]2CCN(c3cnccn3)C[C@@H]2C1,30.3
14,Cc1cnccc1NC(=O)CCc1ccsc1,9.33
15,Cn1cnc2c1CCN(Cc1csc(-c3ccc(F)cc3)n1)C2,10.2
16,COc1ccc(-n2cc(CCO)cn2)cc1C,69.6
17,CN1CCN(Cc2nnc(C3CCN(C4CCCCC4)CC3)n2C)CC1,13.2
18,CN1C(=O)[C@H]2CC[C@@H]1CN(C(=O)c1nnc3n1CCCCC3)C2,17.8
19,Nc1cc(N2CCCC(COc3ccc(F)cc3)C2)nc(N)n1 (configuration not stated),24.1

row,Compound,Percent Effect [%]
1,CCc1cnc(CN(C)C(C)C(=O)N2CCc3ccccc3C2)s1 (configuration not stated),9.09
2,Cc1cc(CNc2ccc(C(F)(F)F)cc2)no1,17
3,O=C(c1cc(=O)n(-c2ccccc2)[nH]1)N1CCOCC(O)C1 (configuration not stated),6.2
4,Cc1nnsc1CN1C[C@H]2CC[C@@H]1CN(Cc1ccc(F)cc1)C2,8.33
5,CC(C)c1ccc(C(=O)O)cc1S(=O)(=O)Nc1ccc(=O)n(C)c1,84.6
6,Cc1occc1CN(C)C(=O)Nc1ccc(=O)n(C)c1,102
7,CNC[C@H]1CC[C@H](c2cc(CN(C)S(=O)(=O)N(C)C)n(C)n2)CC1,-50
8,O=C(c1cnccn1)N1CCN2C[C@H](OCc3ccccc3F)C[C@H]2C1,1.37
9,CN(CCCc1ccccc1)C(=O)c1ccccc1NCC(=O)O,16.9
10,O=C(c1ccco1)N1CCO[C@@H]2CN(c3ccccc3)CC[C@@H]2C1,32
11,Cc1nnc(NCc2ccccc2F)c(C#N)c1C,49.5
12,CCN(CC)Cc1cn2c(n1)CN(C(=O)c1cnccn1)CC2,9.02
13,O=C(O)CN1CCC(F)(F)C2(CCN(c3ccccc3)C2)C1 (configuration not stated),53.9
14,COc1c(NC(=O)N(C)CCOc2ccccc2)c(C)nn1C,24.1
15,c1cc2nccc(CC3CCCN(Cc4ncc[nH]4)CC3)c2cn1 (configuration not stated),50
16,CC(C)n1nc2c(cc1=O)CN(CC1CCCCO1)CC2 (configuration not stated),35.6
17,CNc1nc(C)c(-c2nc(-c3c(C)ncc4c3CCNC4)no2)s1,7.79
18,COCc1nc2cc(NCc3scnc3C)ccc2o1,54.5
19,CCO[C@H]1CC[C@H]2[C@@H]1OCCN2C(=O)COc1ccccc1,19.1

row,Compound,Percent Effect [%]
1,COCC(=O)N1CCC2(CC1)NC(=O)[C@H]1CN(C(=O)N(C)C)C[C@H]12,25.2
2,O=C(Cn1c(-c2ccco2)cc2cccnc21)N1CCCC1,76.5
3,O=C(CC1CC1)N1C[C@@H]2CN(c3ccccc3)C(=O)[C@@H]2C1,21.1
4,Cn1cc(CCC(=O)N2C[C@@H]3CC[C@H](C2)N(Cc2ccccn2)C3)cn1,24.1
5,Cn1cc(NC(=O)c2cccc(C(F)(F)F)c2)c(=O)n(C)c1=O,22.9
6,CC(C)=CCN1C[C@H]2CC[C@@H]1CN(C(=O)CCc1n[nH]c(C)n1)C2,-42.5
7,Cn1cc(NS(=O)(=O)c2ccc(C(F)(F)F)cc2)ccc1=O,38.2
8,CC(NC(=O)c1coc(COc2cccc(F)c2)n1)c1nnc(N)s1 (configuration not stated),54
9,COc1cccc(CNc2nc(C)cc(C)n2)c1OC,21.9
10,O=C1CO[C@H]2CN(Cc3ccc(F)c(F)c3)C[C@H]2N1,1.35
11,CC(C)CCN1N=C(C(=O)N2CCCCCC2)S(=O)(=O)c2ccccc21,10.2
12,CC(C)CC(=O)N1CC[C@H]2N(C)CC[C@@]2(C(=O)Nc2cccnc2)CC1,11.7
13,Cc1cnccc1-c1cnn(CCNC(=O)c2ccccn2)c1C1CC1,4.25
14,Cn1nc2c(cc1=O)CN(CC1CCCCO1)CC2 (configuration not stated),104
15,CN(C)C[C@@H]1C[C@@H]2CN(C(=O)Cc3cccs3)CC[C@@H]2N1C,6.42
16,O=C(N1CCOCC1)[C@@]12CCO[C@@H]1CCN(C1CCCCC1)C2,20.5
17,O=C([C@@H]1CCO[C@@H]2CCN(CC3CC3)C[C@H]21)N1CCCCO1,17.9
18,CC(=O)N1CC[C@H]2OCC[C@@]2(C(=O)NCc2ccco2)C1,13.2
19,O=C(C1CCC1)N1C[C@@H]2CN(Cc3ccncc3)C(=O)[C@@H]2C1,15.8
